Laboratory results from PMC7862700, “An all-to-all approach to the identification of sequence-specific readers for epigenetic DNA modifications on cytosine”.

Experiments:
Assay in all cases: DAPPL (digital affinity profiling via proximity ligation, sequencing); 10 mM Tris-HCl pH 7.5, 50 mM NaCl, 1 mM DTT, 4% glycerol, room temperature, 30 min; GST-TFs on glutathione beads, 16-mer random dsDNA library, 0.1% formaldehyde crosslink after washing; high values mean tight binding
FEV = target: T1, FEV (Homo sapiens, UniProt Q99581 1-238); settings: protein: recombinant; tags: N-terminal GST; dsDNA, one strand shown
T1 sequence: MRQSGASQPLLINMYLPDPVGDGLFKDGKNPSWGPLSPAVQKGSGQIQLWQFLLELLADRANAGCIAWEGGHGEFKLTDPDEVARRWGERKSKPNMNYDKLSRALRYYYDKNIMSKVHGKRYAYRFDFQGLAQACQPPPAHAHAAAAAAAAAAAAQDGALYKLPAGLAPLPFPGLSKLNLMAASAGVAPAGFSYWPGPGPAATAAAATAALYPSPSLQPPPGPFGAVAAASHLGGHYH
Outline: (§1)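 Human transcription factors carrying a GST fusion were produced in yeast, bound to glutathione beads, tagged with DNA barcodes and pooled together with a tag-only sample. Each pool was held with 200 nmole of a random double-stranded 16-mer DNA library in Tris/NaCl/DTT/glycerol buffer for 30 min at room temperature, then washed, crosslinked in 0.1% formaldehyde, proximity-ligated with BsaI/T4 ligase (1 h, 37 °C), PCR-amplified and sequenced on an Illumina NextSeq500. Binding signal is the read frequency of each hexamer for a given factor divided by its frequency in the tag-only sample.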

ETV5 = ETV5 (Homo sapiens, UniProt P41161 1-510); settings: protein: recombinant; tags: N-terminal GST; dsDNA, one strand shown
Outline: as §1

HSF1 = HSF1 (Homo sapiens, UniProt Q00613 1-529); settings: protein: recombinant; tags: N-terminal GST; chain copies: 3; dsDNA, one strand shown
Outline: as §1

SPIC = target: T2, SPIC (Homo sapiens, UniProt Q8N5J4 1-248); settings: protein: recombinant; tags: N-terminal GST; dsDNA, one strand shown
T2 sequence: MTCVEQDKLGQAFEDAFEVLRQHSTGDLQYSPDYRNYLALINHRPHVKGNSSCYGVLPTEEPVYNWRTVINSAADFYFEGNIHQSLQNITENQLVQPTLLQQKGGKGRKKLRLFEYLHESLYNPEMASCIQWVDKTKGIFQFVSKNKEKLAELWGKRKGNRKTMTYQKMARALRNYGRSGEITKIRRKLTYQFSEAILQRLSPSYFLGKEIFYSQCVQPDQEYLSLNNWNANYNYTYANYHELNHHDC
Outline: as §1

ELF4 = ELF4 (Homo sapiens, UniProt Q99607 1-663); settings: protein: recombinant; tags: N-terminal GST; dsDNA, one strand shown
Outline: as §1

ELK4 = target: T3, ELK4 (Homo sapiens, UniProt P28324-2 1-405); settings: protein: recombinant; tags: N-terminal GST; dsDNA, one strand shown
T3 sequence: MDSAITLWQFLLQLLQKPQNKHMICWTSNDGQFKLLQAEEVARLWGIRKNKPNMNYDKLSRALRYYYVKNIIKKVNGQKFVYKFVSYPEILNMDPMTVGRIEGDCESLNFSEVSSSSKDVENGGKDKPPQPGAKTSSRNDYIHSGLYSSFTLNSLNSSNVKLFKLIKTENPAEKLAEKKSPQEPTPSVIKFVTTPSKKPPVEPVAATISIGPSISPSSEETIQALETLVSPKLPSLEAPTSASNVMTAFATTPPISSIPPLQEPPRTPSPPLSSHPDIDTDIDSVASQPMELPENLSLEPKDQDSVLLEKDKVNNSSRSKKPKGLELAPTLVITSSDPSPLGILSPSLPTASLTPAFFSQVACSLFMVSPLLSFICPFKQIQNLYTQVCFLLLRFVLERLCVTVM
Outline: as §1

ETV2 = target: T4, ETV2 (Homo sapiens, UniProt O00321 1-342); settings: protein: recombinant; tags: N-terminal GST; dsDNA, one strand shown
T4 sequence: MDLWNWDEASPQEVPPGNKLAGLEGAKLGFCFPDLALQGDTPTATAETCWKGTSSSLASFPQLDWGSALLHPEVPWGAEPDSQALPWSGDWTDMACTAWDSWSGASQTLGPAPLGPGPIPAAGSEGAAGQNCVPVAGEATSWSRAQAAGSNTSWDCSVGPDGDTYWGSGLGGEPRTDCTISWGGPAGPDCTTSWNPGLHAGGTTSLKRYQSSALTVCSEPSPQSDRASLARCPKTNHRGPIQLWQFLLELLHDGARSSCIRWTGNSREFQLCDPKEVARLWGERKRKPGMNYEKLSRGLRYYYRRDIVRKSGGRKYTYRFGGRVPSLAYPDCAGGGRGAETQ
Outline: as §1

ELF3 = target: T5, ELF3 (Homo sapiens, UniProt P78545 1-371); settings: protein: recombinant; tags: N-terminal GST; dsDNA, one strand shown
T5 sequence: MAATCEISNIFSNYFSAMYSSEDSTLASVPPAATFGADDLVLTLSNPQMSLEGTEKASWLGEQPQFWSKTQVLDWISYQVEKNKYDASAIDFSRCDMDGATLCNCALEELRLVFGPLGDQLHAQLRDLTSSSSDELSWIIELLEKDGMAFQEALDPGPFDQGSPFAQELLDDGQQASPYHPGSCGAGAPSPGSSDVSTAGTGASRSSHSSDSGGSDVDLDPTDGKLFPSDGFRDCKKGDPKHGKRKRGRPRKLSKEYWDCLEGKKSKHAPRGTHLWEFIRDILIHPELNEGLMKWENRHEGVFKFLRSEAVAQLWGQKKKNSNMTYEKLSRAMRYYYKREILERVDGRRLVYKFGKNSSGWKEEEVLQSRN
Outline: as §1

CRX = CRX (Homo sapiens, UniProt O43186 1-299); settings: protein: recombinant; tags: N-terminal GST; dsDNA, one strand shown
Outline: as §1

ETV1 = ETV1 (Homo sapiens, UniProt P50549 1-477); settings: protein: recombinant; tags: N-terminal GST; dsDNA, one strand shown
Outline: as §1

Sequence of ELF4 (Q99607 whole entry): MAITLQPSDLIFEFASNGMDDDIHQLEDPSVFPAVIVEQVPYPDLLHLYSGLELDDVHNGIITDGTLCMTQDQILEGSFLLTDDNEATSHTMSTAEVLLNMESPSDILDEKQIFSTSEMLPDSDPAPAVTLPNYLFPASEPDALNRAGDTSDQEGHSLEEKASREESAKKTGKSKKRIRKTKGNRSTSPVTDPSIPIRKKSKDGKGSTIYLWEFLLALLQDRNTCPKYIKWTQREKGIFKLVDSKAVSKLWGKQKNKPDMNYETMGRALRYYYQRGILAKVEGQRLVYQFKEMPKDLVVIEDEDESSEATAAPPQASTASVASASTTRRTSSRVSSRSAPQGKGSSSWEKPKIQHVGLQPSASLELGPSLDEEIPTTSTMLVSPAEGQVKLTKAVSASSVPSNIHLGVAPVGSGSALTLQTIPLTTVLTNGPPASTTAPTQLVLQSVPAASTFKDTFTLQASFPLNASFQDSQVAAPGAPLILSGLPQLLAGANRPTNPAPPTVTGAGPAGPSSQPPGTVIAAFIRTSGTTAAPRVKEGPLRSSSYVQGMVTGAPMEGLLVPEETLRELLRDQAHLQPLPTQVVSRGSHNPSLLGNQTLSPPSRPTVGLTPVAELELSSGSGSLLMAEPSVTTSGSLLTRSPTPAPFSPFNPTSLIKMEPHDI
Sequence of HSF1 (Q00613 whole entry): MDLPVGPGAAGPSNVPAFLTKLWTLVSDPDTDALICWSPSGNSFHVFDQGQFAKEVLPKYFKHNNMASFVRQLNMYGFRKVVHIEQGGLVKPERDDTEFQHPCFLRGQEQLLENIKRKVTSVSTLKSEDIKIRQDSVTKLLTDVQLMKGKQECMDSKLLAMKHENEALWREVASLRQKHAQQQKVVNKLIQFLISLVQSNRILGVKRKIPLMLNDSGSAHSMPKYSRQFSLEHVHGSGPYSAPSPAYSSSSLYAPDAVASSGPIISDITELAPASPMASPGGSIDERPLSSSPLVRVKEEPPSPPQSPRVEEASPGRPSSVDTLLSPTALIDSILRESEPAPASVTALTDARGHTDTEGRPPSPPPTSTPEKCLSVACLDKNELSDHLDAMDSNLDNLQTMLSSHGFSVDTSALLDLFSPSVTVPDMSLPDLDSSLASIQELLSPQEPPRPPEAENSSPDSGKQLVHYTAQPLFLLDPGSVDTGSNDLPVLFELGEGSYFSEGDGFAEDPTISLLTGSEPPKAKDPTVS
Sequence of ETV5 (P41161 whole entry): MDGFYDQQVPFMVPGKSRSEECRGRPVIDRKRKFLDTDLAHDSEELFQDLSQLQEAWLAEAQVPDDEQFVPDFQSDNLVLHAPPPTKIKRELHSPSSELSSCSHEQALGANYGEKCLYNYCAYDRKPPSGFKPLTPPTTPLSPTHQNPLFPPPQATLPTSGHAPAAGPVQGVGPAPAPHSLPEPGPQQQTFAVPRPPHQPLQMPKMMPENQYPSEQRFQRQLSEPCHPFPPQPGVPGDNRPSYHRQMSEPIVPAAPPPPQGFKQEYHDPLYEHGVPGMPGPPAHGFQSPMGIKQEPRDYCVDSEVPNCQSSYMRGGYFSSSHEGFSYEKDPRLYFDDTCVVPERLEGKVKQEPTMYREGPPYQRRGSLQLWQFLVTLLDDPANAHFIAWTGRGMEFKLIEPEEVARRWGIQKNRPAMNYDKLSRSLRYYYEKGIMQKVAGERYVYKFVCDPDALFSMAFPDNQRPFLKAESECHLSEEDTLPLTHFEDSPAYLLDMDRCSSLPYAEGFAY
Sequence of CRX (O43186 whole entry): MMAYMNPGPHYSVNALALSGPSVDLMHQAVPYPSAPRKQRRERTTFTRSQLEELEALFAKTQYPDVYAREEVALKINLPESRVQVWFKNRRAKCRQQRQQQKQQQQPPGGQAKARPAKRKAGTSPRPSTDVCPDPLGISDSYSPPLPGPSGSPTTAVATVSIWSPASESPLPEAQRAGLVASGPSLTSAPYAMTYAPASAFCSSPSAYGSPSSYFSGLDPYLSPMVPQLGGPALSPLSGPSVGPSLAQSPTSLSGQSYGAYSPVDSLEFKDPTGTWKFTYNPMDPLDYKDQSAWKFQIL
Sequence of ETV1 (P50549 whole entry): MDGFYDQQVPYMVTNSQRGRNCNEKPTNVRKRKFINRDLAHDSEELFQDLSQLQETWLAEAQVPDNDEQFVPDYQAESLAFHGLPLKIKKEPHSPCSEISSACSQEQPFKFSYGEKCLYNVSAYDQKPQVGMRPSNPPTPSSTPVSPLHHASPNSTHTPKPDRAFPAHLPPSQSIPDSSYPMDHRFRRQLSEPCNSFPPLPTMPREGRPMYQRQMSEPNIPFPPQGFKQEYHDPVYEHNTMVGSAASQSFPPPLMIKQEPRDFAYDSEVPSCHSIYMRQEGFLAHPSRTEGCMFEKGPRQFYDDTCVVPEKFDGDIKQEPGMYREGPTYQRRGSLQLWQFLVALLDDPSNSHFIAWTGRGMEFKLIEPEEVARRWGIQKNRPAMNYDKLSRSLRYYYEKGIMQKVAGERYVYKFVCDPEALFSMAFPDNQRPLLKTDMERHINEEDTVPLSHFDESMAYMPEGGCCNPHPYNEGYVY

Sequence | binding signal (FEV) | binding signal (ETV5) | binding signal (HSF1) | binding signal (SPIC) | binding signal (ELF4) | binding signal (ELK4) | binding signal (ETV2) | binding signal (ELF3) | binding signal (CRX) | binding signal (ETV1)
CTACTT | 2.08 fold enrichment (6-mer frequency, TF over GST control) | 1.78 fold enrichment (6-mer frequency, TF over GST control) | 1.44 fold enrichment (6-mer frequency, TF over GST control) | 1.89 fold enrichment (6-mer frequency, TF over GST control) | 1.82 fold enrichment (6-mer frequency, TF over GST control) | 1.87 fold enrichment (6-mer frequency, TF over GST control) | 1.84 fold enrichment (6-mer frequency, TF over GST control) | 1.89 fold enrichment (6-mer frequency, TF over GST control) | 1.78 fold enrichment (6-mer frequency, TF over GST control) | 1.89 fold enrichment (6-mer frequency, TF over GST control)
TTTGCA | 1.18 fold enrichment (6-mer frequency, TF over GST control) | 1.22 fold enrichment (6-mer frequency, TF over GST control) | 1.26 fold enrichment (6-mer frequency, TF over GST control) | 1.23 fold enrichment (6-mer frequency, TF over GST control) | 1.29 fold enrichment (6-mer frequency, TF over GST control) | 1.3 fold enrichment (6-mer frequency, TF over GST control) | 1.24 fold enrichment (6-mer frequency, TF over GST control) | 1.28 fold enrichment (6-mer frequency, TF over GST control) | 1.48 fold enrichment (6-mer frequency, TF over GST control) | 1.29 fold enrichment (6-mer frequency, TF over GST control)
ACTACT | 1.3 fold enrichment (6-mer frequency, TF over GST control) | 1.19 fold enrichment (6-mer frequency, TF over GST control) | 1.12 fold enrichment (6-mer frequency, TF over GST control) | 1.26 fold enrichment (6-mer frequency, TF over GST control) | 1.22 fold enrichment (6-mer frequency, TF over GST control) | 1.36 fold enrichment (6-mer frequency, TF over GST control) | 1.44 fold enrichment (6-mer frequency, TF over GST control) | 1.24 fold enrichment (6-mer frequency, TF over GST control) | 1.11 fold enrichment (6-mer frequency, TF over GST control) | 1.14 fold enrichment (6-mer frequency, TF over GST control)
ACCTTA | 1.27 fold enrichment (6-mer frequency, TF over GST control) | 1.23 fold enrichment (6-mer frequency, TF over GST control) | 1.19 fold enrichment (6-mer frequency, TF over GST control) | 1.11 fold enrichment (6-mer frequency, TF over GST control) | 1.24 fold enrichment (6-mer frequency, TF over GST control) | 1.32 fold enrichment (6-mer frequency, TF over GST control) | 1.32 fold enrichment (6-mer frequency, TF over GST control) | 1.22 fold enrichment (6-mer frequency, TF over GST control) | 1.43 fold enrichment (6-mer frequency, TF over GST control) | 1.4 fold enrichment (6-mer frequency, TF over GST control)
GCCCTA | 1.28 fold enrichment (6-mer frequency, TF over GST control) | 1.16 fold enrichment (6-mer frequency, TF over GST control) | 1.13 fold enrichment (6-mer frequency, TF over GST control) | 1.18 fold enrichment (6-mer frequency, TF over GST control) | 1.24 fold enrichment (6-mer frequency, TF over GST control) | 1.24 fold enrichment (6-mer frequency, TF over GST control) | 1.06 fold enrichment (6-mer frequency, TF over GST control) | 1.19 fold enrichment (6-mer frequency, TF over GST control) | 1.27 fold enrichment (6-mer frequency, TF over GST control) | 1.06 fold enrichment (6-mer frequency, TF over GST control)
ATTTAA | 1.14 fold enrichment (6-mer frequency, TF over GST control) | 1.24 fold enrichment (6-mer frequency, TF over GST control) | 1.62 fold enrichment (6-mer frequency, TF over GST control) | 1.22 fold enrichment (6-mer frequency, TF over GST control) | 1.13 fold enrichment (6-mer frequency, TF over GST control) | 1.18 fold enrichment (6-mer frequency, TF over GST control) | 1.17 fold enrichment (6-mer frequency, TF over GST control) | 1.11 fold enrichment (6-mer frequency, TF over GST control) | 2.38 fold enrichment (6-mer frequency, TF over GST control) | 1.14 fold enrichment (6-mer frequency, TF over GST control)
TGCTCT | 1.37 fold enrichment (6-mer frequency, TF over GST control) | 1.37 fold enrichment (6-mer frequency, TF over GST control) | 1.3 fold enrichment (6-mer frequency, TF over GST control) | 1.2 fold enrichment (6-mer frequency, TF over GST control) | 1.36 fold enrichment (6-mer frequency, TF over GST control) | 1.38 fold enrichment (6-mer frequency, TF over GST control) | 1.47 fold enrichment (6-mer frequency, TF over GST control) | 1.36 fold enrichment (6-mer frequency, TF over GST control) | 1.24 fold enrichment (6-mer frequency, TF over GST control) | 1.33 fold enrichment (6-mer frequency, TF over GST control)
